# According to PubChem BioAssay:
# Activity calls are given as the source filed them.
# Assays:
# [1] = small molecules captured by biotinylated probe aFSTL3 – biochemical, small-molecule microarray, fluorescence 635/667, stem cell growth factor project, primary screen (AID 1064); conditions: higher = more signal;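 also: measures binding of the biotinylated anti-FSTL3 antibody to printed compounds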
# [2] = binders from COS7 lysate, DM2A8 probe, primary screen, torsin A project, cell lysate, small-molecule microarray, fluorescence 635/667 (AID 1065); conditions: higher = more signal, COS7 lysate expressing mutant human TOR1A
# [3] = small molecules captured by biotinylated probe aFGF2 – biochemical, small-molecule microarray, fluorescence 635/667, stem cell growth factor project, primary screen (AID 1067); conditions: higher = more signal;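 also: measures binding of biotinylated aFGF2 protein to printed compounds on slides; z-score merges feature fluorescence and signal-to-noise across triplicate slides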
# [4] = small molecules captured by biotinylated probe aFGF10 – biochemical, small-molecule microarray, fluorescence 635/667, stem cell growth factor project, primary screen (AID 1071); conditions: higher = more signal;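 also: score merges 667 nm spot intensity and signal to noise from triplicate slides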
# [5] = target: Neurogenic locus notch homolog protein 2 (Homo sapiens) (UniProt Q04721); assay: small molecules binding Notch2 protein – biochemical, small-molecule microarray, 635 nm fluorescence, stem cell growth factors, primary screen (AID 1073); conditions: higher = more signal
# [6] = target: Pro-neuregulin-1, membrane-bound isoform (Homo sapiens) (UniProt Q02297); assay: small molecules binding neuregulin-1 protein – biochemical, small-molecule microarray, fluorescence 635/667, psychiatric disease protein project, primary screen (AID 1075); conditions: NRG1 binding, 635 nm fluorescence, higher = more signal;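 also: score combines 667 nm spot fluorescence with signal to noise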
# [7] = system: Neuregulin-1 EGF-like domain; assay: small molecules binding NRG1 EGF domain – biochemical, small-molecule microarray, 635 nm fluorescence, primary screen (AID 1081); conditions: higher = more signal;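 also: binding of the protein to compounds printed on small-molecule microarray slides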
# [8] = FRG1 expression reporter modulators in myotubes – cell-based, C2C12 myotubes, firefly/Renilla luciferase, luminescence, FRG1 inhibition for FSHD, primary screen (AID 1084); conditions: FRG1 promoter luciferase, higher = more signal, called active from +8 up or from −8 down
# [9] = small molecules captured by biotinylated probe aFST – biochemical, small-molecule microarray, fluorescence 635/667, stem cell growth factor project, primary screen (AID 1086); conditions: higher = more signal;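 also: score merges 667 nm fluorescence with signal-to-noise of each printed compound spot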
# [10] = binders of probe aHhip on microarray, primary screen, stem cell growth factor project, biochemical, small-molecule microarray, fluorescence 635/667 (AID 1087); conditions: higher = more signal;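 also: score merges spot fluorescence at 667nm with spot signal to noise ratio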
# Chain of Neurogenic locus notch homolog protein 2 (Homo sapiens) (Q04721 whole entry, looked up, canonical isoform): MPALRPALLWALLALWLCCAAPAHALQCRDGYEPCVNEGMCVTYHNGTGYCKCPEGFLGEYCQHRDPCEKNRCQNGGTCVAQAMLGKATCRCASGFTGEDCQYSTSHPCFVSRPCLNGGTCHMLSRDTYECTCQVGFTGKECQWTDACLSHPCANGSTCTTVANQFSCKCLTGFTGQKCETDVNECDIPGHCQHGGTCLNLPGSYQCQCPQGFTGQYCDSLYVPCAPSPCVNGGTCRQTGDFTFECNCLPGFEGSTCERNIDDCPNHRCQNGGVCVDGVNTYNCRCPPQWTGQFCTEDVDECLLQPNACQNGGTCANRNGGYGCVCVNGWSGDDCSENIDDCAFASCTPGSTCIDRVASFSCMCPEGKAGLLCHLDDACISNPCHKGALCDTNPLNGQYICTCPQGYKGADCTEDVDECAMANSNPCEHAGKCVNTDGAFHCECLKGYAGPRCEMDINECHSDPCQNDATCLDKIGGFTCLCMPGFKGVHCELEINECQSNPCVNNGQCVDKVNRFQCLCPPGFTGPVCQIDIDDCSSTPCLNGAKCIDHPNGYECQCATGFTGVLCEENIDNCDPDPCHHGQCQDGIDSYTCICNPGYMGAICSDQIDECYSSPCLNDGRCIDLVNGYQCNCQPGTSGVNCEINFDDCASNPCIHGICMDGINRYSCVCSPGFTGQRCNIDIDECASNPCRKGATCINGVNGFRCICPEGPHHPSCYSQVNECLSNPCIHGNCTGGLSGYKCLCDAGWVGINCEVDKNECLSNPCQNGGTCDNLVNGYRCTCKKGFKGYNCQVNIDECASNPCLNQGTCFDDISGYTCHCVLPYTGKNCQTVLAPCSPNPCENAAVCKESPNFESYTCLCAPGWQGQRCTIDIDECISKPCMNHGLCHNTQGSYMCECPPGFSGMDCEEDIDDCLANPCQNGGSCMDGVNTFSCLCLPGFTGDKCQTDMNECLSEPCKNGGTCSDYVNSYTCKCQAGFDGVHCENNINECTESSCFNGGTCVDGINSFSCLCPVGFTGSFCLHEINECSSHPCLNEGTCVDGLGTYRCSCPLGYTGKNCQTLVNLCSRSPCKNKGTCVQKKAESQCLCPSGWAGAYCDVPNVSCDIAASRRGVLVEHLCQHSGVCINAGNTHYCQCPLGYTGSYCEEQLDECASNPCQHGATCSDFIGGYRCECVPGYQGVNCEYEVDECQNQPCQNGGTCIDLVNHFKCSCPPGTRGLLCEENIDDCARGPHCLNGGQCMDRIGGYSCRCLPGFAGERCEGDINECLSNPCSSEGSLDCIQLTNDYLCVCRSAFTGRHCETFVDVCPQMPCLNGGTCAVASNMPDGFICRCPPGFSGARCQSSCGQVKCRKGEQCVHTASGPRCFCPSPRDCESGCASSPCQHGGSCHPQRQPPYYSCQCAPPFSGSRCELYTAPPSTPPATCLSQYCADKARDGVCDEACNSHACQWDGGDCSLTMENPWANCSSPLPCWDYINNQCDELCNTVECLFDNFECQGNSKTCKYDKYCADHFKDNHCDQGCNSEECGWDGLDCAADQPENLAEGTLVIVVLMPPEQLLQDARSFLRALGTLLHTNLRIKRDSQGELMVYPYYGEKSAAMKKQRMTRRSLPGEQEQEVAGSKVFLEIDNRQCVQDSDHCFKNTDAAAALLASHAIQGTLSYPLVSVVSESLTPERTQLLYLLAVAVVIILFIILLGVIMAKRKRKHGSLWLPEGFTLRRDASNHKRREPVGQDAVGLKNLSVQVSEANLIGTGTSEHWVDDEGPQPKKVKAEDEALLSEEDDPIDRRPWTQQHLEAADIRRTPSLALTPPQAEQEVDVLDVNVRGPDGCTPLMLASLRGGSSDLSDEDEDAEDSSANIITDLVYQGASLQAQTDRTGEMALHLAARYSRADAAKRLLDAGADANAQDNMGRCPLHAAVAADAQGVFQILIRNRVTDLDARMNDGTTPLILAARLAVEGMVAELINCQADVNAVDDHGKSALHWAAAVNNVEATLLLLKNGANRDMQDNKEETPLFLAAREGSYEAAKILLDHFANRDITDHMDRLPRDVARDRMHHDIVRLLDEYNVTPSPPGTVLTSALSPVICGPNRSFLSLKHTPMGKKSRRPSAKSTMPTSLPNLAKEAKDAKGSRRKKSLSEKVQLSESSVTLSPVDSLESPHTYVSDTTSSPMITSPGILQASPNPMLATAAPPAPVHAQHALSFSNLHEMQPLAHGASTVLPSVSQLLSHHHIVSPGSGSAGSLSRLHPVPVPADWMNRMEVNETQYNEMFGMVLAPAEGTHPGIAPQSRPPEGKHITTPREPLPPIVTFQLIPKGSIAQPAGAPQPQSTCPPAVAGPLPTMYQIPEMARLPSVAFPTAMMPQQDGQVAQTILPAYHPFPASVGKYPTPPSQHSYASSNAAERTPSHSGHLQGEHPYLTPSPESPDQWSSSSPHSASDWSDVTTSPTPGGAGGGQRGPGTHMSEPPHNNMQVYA
# Chain of Pro-neuregulin-1, membrane-bound isoform (Homo sapiens) (Q02297 whole entry, looked up, the tested form may be a part, canonical isoform): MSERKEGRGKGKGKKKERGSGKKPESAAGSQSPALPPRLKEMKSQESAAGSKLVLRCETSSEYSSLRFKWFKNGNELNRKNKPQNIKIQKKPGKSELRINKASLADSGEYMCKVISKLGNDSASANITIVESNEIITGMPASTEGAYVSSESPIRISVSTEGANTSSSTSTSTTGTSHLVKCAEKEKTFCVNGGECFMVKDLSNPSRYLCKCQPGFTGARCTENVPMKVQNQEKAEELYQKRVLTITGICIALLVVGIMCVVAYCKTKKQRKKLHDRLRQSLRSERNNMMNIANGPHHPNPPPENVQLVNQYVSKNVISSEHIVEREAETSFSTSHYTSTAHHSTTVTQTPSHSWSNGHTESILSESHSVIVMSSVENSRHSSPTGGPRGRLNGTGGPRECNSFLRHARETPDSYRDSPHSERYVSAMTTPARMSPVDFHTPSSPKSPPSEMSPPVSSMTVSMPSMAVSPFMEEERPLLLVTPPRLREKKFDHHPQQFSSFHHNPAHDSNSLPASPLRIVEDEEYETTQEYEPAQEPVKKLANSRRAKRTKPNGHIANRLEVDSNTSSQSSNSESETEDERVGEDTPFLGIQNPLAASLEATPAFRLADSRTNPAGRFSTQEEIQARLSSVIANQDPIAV
SMILES,composite z-score [1],composite z-score [2],composite z-score [3],composite z-score [4],composite z-score [5],composite z-score [6],composite z-score [7],z-score [8],composite z-score [9],composite z-score [10]
COc1ccc(CCNC(=O)[C@@]2(Sc3ccc(C)cc3)CC(=O)N(Cc3ccccc3C(F)(F)F)[C@@H]2c2ccc(CO)cc2I)cc1,0.673,-1.11,-0.156,0.116,-1.11,1.99,1.01,-1.08 (inactive),-0.261,-0.236
COc1ccc([Si](C)(C)[C@H]2[C@H](CC(=O)N(CCO)Cc3ccccc3)O[C@@]3(C(=O)N(C)c4c(Br)cc(C)cc43)[C@@H]2C)cc1,0.145,0.671,-0.0861,0.208,-0.0381,0.435,1.22,-2.73 (inactive),0.152,0.107
C=C[C@@H](OC)[C@H](OC(=O)Nc1ccc(OC)cc1)c1ccc(O)c(F)c1,-0.122,1.6,-0.142,-0.528,-1.25,0.749,1.15,3.87 (inactive),-0.39,-0.0994
CO[C@H]1O[C@H](CO)[C@@H](OC(=O)CCc2ccccc2)[C@@H]2OC(=O)[C@@H](Cc3ccccc3)C/C=C/C[C@H](Cc3ccccc3)C(=O)O[C@@H]12,-0.0519,0.595,-0.0962,0.242,0.185,0.438,0.756,0.248 (inactive),0.671,0.0854
CN(C)C(=O)[C@@]1(Cc2ccccc2)N=C(c2ccc(OCCCO)cc2)O[C@H]1c1ccccc1,0.558,0.459,0.133,1.24,1.5,1.18,1.29,-1.57 (inactive),0.889,0.28
COc1ccc([Si](C)(C)[C@@H]2[C@@H](CC(=O)N3Cc4ccccc4C[C@H]3CO)O[C@]3(C(=O)N(Cc4ccc(N5C(=O)c6cccc7cccc5c67)cc4)c4ccccc43)[C@H]2C)cc1,-0.184,0.614,-0.0136,0.637,1.21,0.325,1.17,-1.88 (inactive),0.0242,-0.361
COc1ccc(CCNC(=O)[C@@]2(Cc3ccccc3I)c3ccccc3C(=O)N(C3CCCCC3)[C@H]2c2ccc(CO)cc2)cc1,-0.0515,-0.256,-0.079,-0.0337,0.281,0.56,0.897,-4.25 (inactive),0.384,-0.0645
CN1C(=O)C2C=CC(C(O)c3cccn3C)N(Nc3ccc([N+](=O)[O-])cc3[N+](=O)[O-])C2C1=O (stereo not given),0.108,-0.0125,0.157,0.162,1.05,0.392,0.828,0.351 (inactive),0.477,-0.0631
COC(=O)[C@]1(CCS(=O)(=O)c2ccccc2)N=C(c2ccc(OCCCO)cc2)O[C@@H]1c1ccccc1N=[N+]=[N-],0.48,0.619,0.136,0.898,1.53,1.79,1.37,1.89 (inactive),1.15,0.0102
C[N+](C)(C)CCCC[C@@H]1NC(=O)[C@@H]2C[C@H](C(=O)NCCCCCCN)[C@H](c3cccc(OCCO)c3)N2C1=O,2.69,2.09,0.239,0.494,0.731,2.31,1.38,-0.155 (inactive),2.1,1.05
CCCCC(CC)C(O)C1C=CC2C(=O)N(c3ccccc3)C(=O)C2N1Nc1ccc(C#N)cc1 (stereo not given),0.883,0.468,0.332,1,1.59,0.893,1.31,-0.257 (inactive),1.66,-0.183
COc1cc2c(cc1O)C(C1CC1)N(C)CC2 (stereo not given),0.646,-0.616,-0.104,-0.874,-0.531,0.63,-0.197,0.0877 (inactive),-0.406,-0.0994
[N-]=[N+]=Nc1ccccc1C[C@@]1(C(=O)NCCN2CCOCC2)N=C(c2ccc(OCCCO)cc2)O[C@@H]1c1ccccc1N=[N+]=[N-],0.59,0.639,-0.167,1.28,1.04,1.69,1.29,-2.04 (inactive),0.98,0.122
C=CC[C@]1(C(=O)N2CCCCC2)N=C(c2ccc(OCCCO)cc2)O[C@H]1c1ccccc1CN=[N+]=[N-],-0.25,0.516,0.238,0.546,1.42,1.17,1.24,-1.08 (inactive),0.907,-0.0699
C=C(C(=O)CC[C@H](OC(=O)c1ccccc1-c1ccccc1C(=O)O)c1cccc(OCCO)c1)C(C)C,-0.337,-0.062,-0.109,0.211,-0.275,0.262,0.0799,-0.0752 (inactive),-0.224,-0.134
CCOC(=O)C1=C[C@@H](C(C)(C)C)N(S(=O)(=O)c2ccc(C)cc2)[C@H]1c1cccc2ccccc12,0.0905,-0.0282,-0.0724,0.0331,1.08,0.541,0.876,-4.42 (inactive),0.692,-0.0296
COc1ccc([Si](C)(C)[C@@H]2[C@@H](CC(=O)N(CCO)Cc3ccccc3)O[C@]3(C(=O)N(Cc4cccc(N5CCCCC5=O)c4)c4ccccc43)[C@H]2C)cc1,0.0001,0.585,-0.0019,0.212,0.185,1.72,1.23,0.306 (inactive),0.222,-0.181
